# Bioassay records as filed in PubChem.
# POLB inh: qHTS Assay for Inhibitors of DNA Polymerase Beta; Pol beta primer extension/strand displacement, fluorescence kinetic; Potency, µM (top dose mostly 114 µM), actives largely listed as inhibitors; 1.3% of 340,000 active; P06746
#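 Pol beta (10 nM) and compounds were preincubated 15 min at room temperature, then 50 nM substrate (final) started primer extension/strand displacement. Reads were taken at 0 and 10 min; concentration-response data were fitted to a four-parameter Hill equation.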
# Pol iota inh: qHTS for Inhibitors of Polymerase Iota; Pol iota fluorescent replication assay, 10 min; Potency, µM (series often up to 115 µM), usual class: inhibitors; 1% of 390,000 active
# Target sequence (Q9UNA4 whole entry, looked up): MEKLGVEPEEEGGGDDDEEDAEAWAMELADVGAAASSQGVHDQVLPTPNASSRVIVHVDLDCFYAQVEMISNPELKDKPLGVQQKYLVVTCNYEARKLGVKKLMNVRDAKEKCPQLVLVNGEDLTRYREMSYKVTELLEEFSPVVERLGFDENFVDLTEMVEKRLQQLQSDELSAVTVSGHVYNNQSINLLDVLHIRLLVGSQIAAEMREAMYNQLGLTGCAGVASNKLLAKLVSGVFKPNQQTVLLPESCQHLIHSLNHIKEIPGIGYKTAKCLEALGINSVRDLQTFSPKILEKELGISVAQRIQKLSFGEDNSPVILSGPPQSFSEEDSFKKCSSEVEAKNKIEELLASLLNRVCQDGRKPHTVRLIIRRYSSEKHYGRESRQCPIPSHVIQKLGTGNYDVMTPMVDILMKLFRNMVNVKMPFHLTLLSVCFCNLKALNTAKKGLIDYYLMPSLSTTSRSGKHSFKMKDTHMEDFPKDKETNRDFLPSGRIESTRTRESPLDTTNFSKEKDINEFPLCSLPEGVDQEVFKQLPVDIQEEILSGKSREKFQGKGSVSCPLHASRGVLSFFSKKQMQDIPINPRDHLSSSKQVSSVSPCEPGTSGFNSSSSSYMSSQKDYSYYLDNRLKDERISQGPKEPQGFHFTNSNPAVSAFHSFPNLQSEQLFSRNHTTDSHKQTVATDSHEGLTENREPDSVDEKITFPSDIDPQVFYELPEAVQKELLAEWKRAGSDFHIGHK
#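 Fluorescent replication assay read twice, at 0 min and 10 min after adding 50 nM (final) substrate. Enzyme (10 nM) and compounds were first incubated 15 min at room temperature; enzyme-free buffer wells were negative controls.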
# FEN1 inhibitor: qHTS Assay for the Inhibitors of Human Flap endonuclease 1 (FEN1). AID 588795, 2011. 0.35% of 390,000 active. P39748. Potency, µM (series often up to 114 µM), actives largely listed as inhibitors. Recombinant FEN1 flap cleavage, fluorescence, 15 min; note: nearly all actives have a fitted effect of over 65% in size
#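 FEN1 at 10 nM, compound pretreatment for 15 min (room temperature), 50 nM final substrate to initiate; endpoint reads at 0 and 15 min; DMSO-only plates used as vehicle background.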
# PGK inhibitor: qHTS Assay to Find Inhibitors of Phosphoglycerate Kinase. Phosphoglycerate kinase, glycosomal (Trypanosoma brucei brucei), P07378. PGK/GAPDH coupled, Kinase-Glo luminescence, 60 min. Potency, µM (highest dose often 57.5 µM), hits mostly inhibitors. 0.043% of 380,000 active; note: nearly all actives have a fitted effect of over 60% in size
#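 Recombinant glycosomal PGK reaction used 1,3-bisphosphoglycerate generated in-well by GAPDH (100nM final) in 100mM TEA pH 7.6, 5mM MgCl2, 0.01% Tween-20. After 60 minutes at room temperature, ATP was read by Kinase-Glo Plus luminescence end-point.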
# POLK inh: qHTS for Inhibitors of Polymerase Kappa. AID 588579, 2011. DNA polymerase kappa (Homo sapiens), Q9UBT6. purified Pol kappa, fluorescent DNA synthesis assay, 10 min. 0.53% of 400,000 active. Potency, µM (doses to about 107 µM), usual class: inhibitors
#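 Here, compound and 10 nM enzyme are combined for 15 min at room temperature; adding 50 nM substrate (final) starts DNA synthesis, tracked by fluorescence at 0 and 10 min against buffer-only wells.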
# POLH inh: qHTS for Inhibitors of Polymerase Eta | DNA polymerase eta (Homo sapiens), Q9Y253 | recombinant Pol eta, fluorescent DNA replication assay | AID 588591, 2011 | 1.2% of 390,000 active | Potency, µM (top dose mostly 114 µM), hits mostly inhibitors
#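 Pol eta (10 nM) was preincubated with compounds for 15 min at room temperature, after which fluorescent replication substrate (50 nM final) was added to start the reaction. Fluorescence was read kinetically at 0 and 10 min.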
# A number is an active result; . = inactive; ? = inconclusive; / = no result given; [ ] = dose if it differs, or a comment. Shown are actives, neighbours in structure and some others; about 2.4% of the full set was active somewhere. Calls come from the whole dose curve; as a rule, active = well fitted curve in the direction sought with a large enough effect; inconclusive = small, poorly fitted or top-dose-only effect, or another doubt; inactive = no such curve, though single readings can be large; an effect the other way counts as inactive or inconclusive.
SMILES,POLB inh,Pol iota inh,FEN1 inhibitor,PGK inhibitor,POLK inh,POLH inh
COc1cc2c(NC3CCN(C)CC3)nc(N3CCCN(C)CC3)nc2cc1OCCCC(C)C,/,.,?,/,.,/
O=c1c2ccccc2sn1-c1ccc(F)cc1,/,?,79.4µM,.,.,.
COc1ccc(/C=C2/C(=O)N(c3cccc(F)c3)N=C2C)c(OC)c1,.,1.1µM,.,.,.,.
COc1cc(/C=C2/C(=O)N(c3ccccc3)N=C2C)ccc1OS(=O)(=O)c1ccccc1,.,/,/,/,/,/
COC(=O)c1cc2nc(-c3ccccc3)cc(C)n2n1,.,.,.,.,.,?
CC(=O)OCCCNc1cc(SCc2ccco2)c2nonc2c1[N+](=O)[O-],14µM,3.2µM,56µM,.,13µM,22µM
CCC1CN(C(=O)C2CCN(S(=O)(=O)c3c(C)noc3/C=C/c3ccccc3F)CC2)c2cc(Cl)ccc2O1 (configuration not stated),.,.,.,.,.,.
Cc1ccc(CN(C(=O)COc2cccc([N+](=O)[O-])c2)c2ccccn2)o1,.,.,.,.,.,.
CCNc1nc(NCC)n2c(SCC(=O)Nc3cccc(F)c3)nnc2n1,/,44.7µM,.,.,?,?
O=C1NC(=Nc2ccccc2)S/C1=C/c1cccs1,31.6µM,?,.,.,.,.
Cc1ccc(/C=N/Nc2nncn2N)cc1,.,0.89µM,.,.,.,.
O=C(CN1CCCCCCC1)N/N=C/c1ccc([N+](=O)[O-])o1,?,44.7µM,.,.,?,?
CC1(C)S[C@@H]2[C@H](NC(=O)COc3ccccc3)C(=O)N2[C@@H]1C(=O)OCc1cccc2cccnc12,/,.,.,/,.,/
O=c1ccc(NS(=O)(=O)c2ccccc2Cl)cn1Cc1ccc(Cl)c(Cl)c1,.,.,71µM,.,.,.
Cc1ccc(CSc2nnc(SCC(=O)N/N=C/c3c[nH]c4ccccc34)s2)cc1,7.9µM,3.5µM,?,?,.,?
COC(=O)Cc1ccc(NC(=O)c2ccc(NC(=O)c3ccco3)cc2)cc1,.,.,.,.,.,.
Brc1ccc(-c2ccc(CNCCSc3nnnn3-c3ccccc3)o2)cc1,.,.,.,.,.,.
CN1C(=O)/C(=C/c2ccc(-c3ccccc3[N+](=O)[O-])o2)SC1=Nc1ccc(Cl)c(C(=O)O)c1,14µM,?,45µM,.,?,20µM
COc1cc(C2Nc3cccc4cccc(c34)N2)cc(OC)c1OC(C)=O,.,?,32µM,.,.,?
CCSc1nnc(NC(=O)CC)s1,.,.,.,.,.,.
Cc1cc(Cl)ccc1OCC(=O)Nc1c(Cl)ccc2nsnc12,.,.,.,.,.,.
CCOC(=O)c1ccc(CNc2ncnc3nc[nH]c23)cc1,/,?,.,/,?,/
Cc1ccc(Cl)cc1N1CCN(C(=O)CSc2ccsc2[N+](=O)[O-])CC1,20µM,?,.,.,.,22µM
Cc1cccc(C)c1NC(=O)CSc1ncc2c(n1)-c1ccc(Cl)cc1N(Cc1ccccc1)S2(=O)=O,.,.,.,.,.,.
CCCC(=O)O[C@]1(C(=O)COC(C)=O)CC[C@H]2C3C[C@H](F)C4=CC(=O)C=CC4(C)[C@@]3(F)[C@@H](O)CC21C (some centres not stated),/,/,/,/,.[19.4 µM],/
SMILES,POLB inh,Pol iota inh,FEN1 inhibitor,PGK inhibitor,POLK inh,POLH inh
Cc1ccc(-n2ncc(C(=O)Nc3ccc4c(c3)OCCO4)c2C2CCN(C(=O)OC(C)(C)C)CC2)cc1C,.,.,.,.,.,.
COc1c([N+](=O)[O-])ccc(N)c1N,/,.,.,/,.,/
COC(=O)c1ccccc1-c1ccc(C(c2c(C)[nH][nH]c2=O)c2c(C)[nH][nH]c2=O)o1,.,7.9µM,.,.,.,?
O=C(Nc1nnc(S(=O)(=O)N2CCCCC2)s1)c1cccc(Br)c1,.,?,.,.,.,45µM
C#CC(C)(CC)NC(=O)Cn1nnc(-c2ccc(OCc3ccccc3F)cc2)n1 (configuration not stated),.,.,.,.,.,.
CC(=O)Nc1cc(NC(C)=O)cc(C(=O)N2CCCC3CCCCC32)c1 (configuration not stated),?,14µM,.,.,79µM,22µM
O=C(NCc1ccccc1Cl)c1ccc2c(c1)N(Cc1ccccc1)C(=O)c1ccccc1S2,.,.,.,.,.,.
COc1ccc2c(c1)CC(C(=O)N1CCC(C(N)=O)CC1)CO2 (configuration not stated),.,.,.,.,.,.
O=C(CBr)c1ccc(Oc2ccc(C(=O)C[n+]3cccc(Br)c3)cc2)cc1,/,79.4µM,.,/,.,/
COc1ccc(CNC(=O)CSc2ccsc2[N+](=O)[O-])cc1,.,?,.,.,?,50µM
CCc1nn2c(=O)cc(COC(=O)c3cccs3)nc2s1,.,.,.,.,.,.
COc1ccc(NC(=O)Nc2ccccc2OCc2cc(=O)n3ccccc3n2)c(OC)c1,.,.,.,.,.,.
O=C(C[n+]1ccccc1Br)c1ccc(F)cc1,/,.,.,/,.,/
COc1cccc(-c2cc(=O)[nH][nH]2)c1,.,?,.,.,.,.
CCOC(=O)c1cc2c(=O)n3cccc(C)c3nc2n(C)c1=N,79µM,/,/,/,/,/
CN(C)c1ccc(/C=C(\C#N)C(=O)Nc2nc3c(s2)CCN(Cc2ccccc2)C3)cc1,.,20µM,?,.,.,?
Cn1nc(-c2ccc(OCC(=O)Nc3cccc(C(F)(F)F)c3)cc2)c2ccccc2c1=O,?,.,.,.,.,79µM
CCOC(=O)c1c(C)c(-c2ccccc2)n(CC(=O)Nc2cc(C)ccc2OC)c1C,.,.,.,.,.,.
Cc1sc2nc(SCC(=O)Nc3c(C)n(C)n(-c4ccccc4)c3=O)n(C)c(=O)c2c1C,20µM,?,.,.,.,?
Cc1cc(=O)[nH]c(-n2[nH]c3c(c2=O)CCCC3)n1,.,14µM,.,.,.,.
O=C1CCCN2N=C(SCC(=O)Nc3nccs3)SC2=N1,32µM,?,.,.,.,79µM
Cc1ccccc1NC(=O)Cn1nc(-c2ccc(F)cc2)c2cnc3ccccc3c21,.,.,.,.,.,.
N/C(=N\OC(=O)c1cccc2ccccc12)c1cccc([N+](=O)[O-])c1,50µM,?,.,.,.,.
COc1ccc2c(c1)c1nnc(SC)nc1n2Cc1ccccc1,/,.,.,/,.,/
COc1ccc(-c2ccc(OC)c(OC)c2OC)c(OC)c1OC,/,.,.,.,.,.
CCC[n+]1c(/C=C/c2c(OC)cc(OC)cc2OC)ccc2ccccc21,/,?,28µM,/,.,/
COc1cc2ccc(=O)oc2cc1OCC(O)C(C)(C)O (configuration not stated),35µM,?,.,.,?,.
CC(C)(C)c1csc(NC(=O)Cc2cccs2)n1,22µM,.,.,.,.,.
